In PubChem BioAssay:
The source made the active and inactive calls. Unless noted, how the calls were made is not given here.

Key:
[1] = resazurin metabolic signal in HepG2 cells – cell-based, resazurin fluorescence, 24 h, PK04 Diversity Set, profiling panel (AID 1172); details: HepG2 viability, higher = more signal
[2] = budding yeast growth changes without added modifier – OD600, strain BY4716, 24 h, basal condition, primary screen (AID 1173); details: S. cerevisiae BY4716 growth, OD600, 24 h; higher = more signal, called active from +8 up or from −8 down
[3] = viability profiling in MM1S myeloma cells – cell-based, resazurin fluorescence, basal, 24 h, PK04 Diversity Set, profiling panel (AID 1174); details: higher = more signal, called active from +8 up or from −8 down;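 further: MM1S multiple myeloma cell line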
[4] = molecular target: Dihydroorotate dehydrogenase (quinone), mitochondrial (Plasmodium falciparum (isolate 3D7)) (UniProt Q08210); assay: inhibition of P. falciparum DHODH – biochemical, C-terminal His tag, absorbance 600 nm, primary screen (AID 1175); details: PfDHODH enzyme, DCIP absorbance 600 nm; higher = more signal, called active from +8 up or from −8 down;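 further: recombinant parasite enzyme with a five histidine tag at its C terminus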
[5] = inhibition of PAO1 biofilm formation – strain PAO1, LB-PBS medium, absorbance 600 nm, primary screen (AID 1176); details: P. aeruginosa PAO1 growth/biofilm, A600, 12 h; higher = more signal
[6] = growth modulation of vineyard yeast isolate – strain RM11-1a, OD600, basal, 24 h, primary screen (AID 1177);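 further: cultures grown under basal conditions with no added stressor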; details: S. cerevisiae RM11-1a growth, OD600, 24 h; higher = more signal, called active from +8 up or from −8 down
[7] = growth of efflux-deficient E. coli DRC39 – strain DRC39, OD650, 24 h, E. coli filamentation inducers, primary screen (AID 1178);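 further: growth measured as culture turbidity by optical density at 650 nm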; details: E. coli DRC39 acrAB, higher = more signal, called active from +8 up or from −8 down
[8] = growth of efflux-deficient E. coli DRC39 – strain DRC39, OD650, 48 h, E. coli filamentation inducers, primary screen (AID 1179);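 further: screen aims at cell division blockers that make cells filament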; details: E. coli DRC39 delta-acrAB growth, higher = more signal, called active from +8 up or from −8 down
[9] = viability profiling in RPMI8226 myeloma cells – cell-based, resazurin fluorescence, basal, 24 h, PK04 Diversity Set, profiling panel (AID 1180); details: higher = more signal;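 further: RPMI8826 multiple myeloma cell line at 5000 cells per well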
[10] = molecular target: E3 ubiquitin-protein ligase XIAP (Homo sapiens) (UniProt P98170); assay: small molecules binding XIAP protein – biophysical, small-molecule microarray, fluorescence 635 nm, primary screen (AID 1181); details: higher = more signal;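 further: score merges 667 nm emission and signal to noise over triplicate slides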
[11] = tested on: XIP peptide (Xip251-270) binding; assay: XIP fragment 251-270 binding compounds – biochemical, small-molecule microarray, fluorescence 635/667 nm, 0.1 µg/mL protein, primary screen (AID 1182); details: fluorescent protein binding, 635 nm, higher = more signal, called active from +8 up or from −8 down
XIP peptide (Xip251-270) = assay: compounds binding XIP fragment 251-270 – biochemical, small-molecule microarray, fluorescence 635/667 nm, 0.5 µg/mL protein, primary screen (AID 1183); details: fluorescence 635 nm, higher = more signal
[12] = blood-stage malaria parasite viability loss – strain 3D7, DAPI fluorescence, 100 nL, primary screen (AID 1184);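 further: parasites grown inside human red blood cells in medium with human serum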; details: P. falciparum 3D7 growth, 3 d, higher = more signal
[13] = molecular target: Homeobox protein Hox-A13 (Mus musculus) (UniProt Q62424); assay: disruptors of Hoxa13 oligonucleotide interaction – biochemical, fluorescence polarization, labeled oligonucleotide, primary screen (AID 1185); details: Hoxa13:DNA binding, 15 min, higher = more signal, called active from +8 up or from −8 down
[14] = blockers of DNA damage checkpoint Chk1 activation – imaging, HeLa, hydroxyurea, phospho-Chk1 antibody, percent positive cells, primary screen (AID 1186); details: hydroxyurea-induced phospho-Chk1 immunofluorescence imaging, higher = more signal
[15] = blockers of DNA damage checkpoint Chk1 activation – imaging, HeLa, hydroxyurea, phospho-Chk1 nuclear intensity, primary screen (AID 1187); details: hydroxyurea-induced phospho-Chk1 immunofluorescence imaging, higher = more signal

Dihydroorotate dehydrogenase (quinone), mitochondrial (Plasmodium falciparum (isolate 3D7)), sequence (Q08210 whole entry, looked up): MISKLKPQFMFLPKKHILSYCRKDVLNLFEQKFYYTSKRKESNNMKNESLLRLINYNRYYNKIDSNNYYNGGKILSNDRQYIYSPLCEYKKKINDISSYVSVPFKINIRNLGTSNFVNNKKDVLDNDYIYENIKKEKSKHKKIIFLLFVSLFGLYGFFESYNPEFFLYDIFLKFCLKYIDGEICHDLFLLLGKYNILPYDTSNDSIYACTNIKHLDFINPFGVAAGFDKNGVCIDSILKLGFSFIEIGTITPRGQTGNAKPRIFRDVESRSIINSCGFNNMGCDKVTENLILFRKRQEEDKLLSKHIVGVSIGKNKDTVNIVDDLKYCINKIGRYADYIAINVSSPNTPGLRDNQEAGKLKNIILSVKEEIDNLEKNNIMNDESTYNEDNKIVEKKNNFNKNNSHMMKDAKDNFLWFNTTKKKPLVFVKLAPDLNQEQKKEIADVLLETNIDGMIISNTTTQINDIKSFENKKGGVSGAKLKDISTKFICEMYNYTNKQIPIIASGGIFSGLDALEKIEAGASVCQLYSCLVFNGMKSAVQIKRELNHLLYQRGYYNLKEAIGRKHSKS
Homeobox protein Hox-A13 (Mus musculus), sequence (Q62424 whole entry, looked up): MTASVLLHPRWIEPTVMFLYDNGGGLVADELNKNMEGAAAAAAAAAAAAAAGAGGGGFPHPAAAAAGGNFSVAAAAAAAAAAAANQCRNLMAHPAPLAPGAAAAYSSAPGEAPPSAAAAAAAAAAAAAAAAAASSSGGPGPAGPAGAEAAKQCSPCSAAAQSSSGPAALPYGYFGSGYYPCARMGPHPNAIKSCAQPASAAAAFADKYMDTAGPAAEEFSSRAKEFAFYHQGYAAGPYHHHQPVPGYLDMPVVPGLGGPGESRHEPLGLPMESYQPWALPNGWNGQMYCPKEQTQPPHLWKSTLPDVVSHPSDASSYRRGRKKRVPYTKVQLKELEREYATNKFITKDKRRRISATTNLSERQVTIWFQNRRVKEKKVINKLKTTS
E3 ubiquitin-protein ligase XIAP (Homo sapiens), sequence (P98170 whole entry, looked up, the tested form may be a part): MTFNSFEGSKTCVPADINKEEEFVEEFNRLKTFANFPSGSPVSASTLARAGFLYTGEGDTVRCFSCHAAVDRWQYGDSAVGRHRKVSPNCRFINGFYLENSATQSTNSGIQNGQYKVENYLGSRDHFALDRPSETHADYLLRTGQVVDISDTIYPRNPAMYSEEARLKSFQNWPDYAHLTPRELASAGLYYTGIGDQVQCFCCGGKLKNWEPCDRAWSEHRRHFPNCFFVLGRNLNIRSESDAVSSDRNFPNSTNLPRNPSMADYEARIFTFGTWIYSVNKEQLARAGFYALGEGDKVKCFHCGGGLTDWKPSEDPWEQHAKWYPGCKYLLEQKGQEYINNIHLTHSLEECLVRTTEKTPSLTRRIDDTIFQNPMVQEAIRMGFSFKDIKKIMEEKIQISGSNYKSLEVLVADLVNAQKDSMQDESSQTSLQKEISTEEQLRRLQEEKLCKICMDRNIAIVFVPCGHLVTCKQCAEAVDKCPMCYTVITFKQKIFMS

| SMILES | z-score [1] | z-score [2] | z-score [3] | composite z-score [4] | z-score [5] | z-score [6] | z-score [7] | z-score [8] | z-score [9] | composite z-score [10] | composite z-score [11] | composite z-score (XIP peptide (Xip251-270)) | z-score [12] | z-score [13] | z-score [14] | z-score [15] |
| --- | --- | --- | --- | --- | --- | --- | --- | --- | --- | --- | --- | --- | --- | --- | --- | --- |
| O=C1C2C=CC(C(O)c3ccc(Br)cc3)N(Nc3ccccc3F)C2C(=O)N1c1ccccc1 (centres undefined) | 0.732 | -2.45 (inactive) | -0.18 (inactive) | 0.356 (inactive) | 0.629 (inactive) | -1.17 (inactive) | 0.774 (inactive) | 2.06 (inactive) | 0.489 | 0.0933 | 0.197 (inactive) | 0.704 | -0.133 | -2.41 (inactive) | -0.863 (inactive) | -0.909 (inactive) |
| [N-]=[N+]=Nc1ccccc1[C@H]1OC(c2ccc(OCCCO)cc2)=N[C@@]1(CCS(=O)(=O)c1ccccc1)C(=O)NCCN1CCOCC1 | 0.3 | -0.378 (inactive) | 0.131 (inactive) | 0.467 (inactive) | 0.537 (inactive) | 0.0557 (inactive) | -0.259 (inactive) | -0.264 (inactive) | 0.291 | 0.177 | 0.345 (inactive) | 0.868 | -2.52 | -5.15 (inactive) | 0.392 (inactive) | 0.812 (inactive) |
| CC(C)OC(=O)C=C1C[C@@H](c2ccc(C(F)(F)F)cc2)O[C@@H](c2ccc(C(F)(F)F)cc2)O1 | 0.54 | -5.34 (inactive) | 0.533 (inactive) | -1.4 (inactive) | 0.257 (inactive) | -1.93 (inactive) | 0.2 (inactive) | 1.41 (inactive) | 0.0779 | 0.371 | 0.416 (inactive) | 0.567 | -0.266 | -3.22 (inactive) | -0.272 (inactive) | 0.0075 (inactive) |
| C=C(CCCC)/C(=C/C[C@@H](OC(=O)c1ccncc1)c1ccccc1OCCO)c1cnc2ccccc2c1 | -0.846 | -2.19 (inactive) | -1.09 (inactive) | -3.38 (inactive) | 1.07 (inactive) | -0.592 (inactive) | -0.334 (inactive) | -0.514 (inactive) | 0.133 | -0.0599 | 0.0648 (inactive) | 0.647 | -3.02 | -3.49 (inactive) | 0.294 (inactive) | -0.0646 (inactive) |
| O=C(NCC(F)(F)F)[C@@H]1c2ccccc2C(=O)N(Cc2ccc(OC(F)(F)F)cc2)[C@H]1c1ccc(CO)cc1 | 1.09 | -1.13 (inactive) | 0.482 (inactive) | -0.504 (inactive) | -0.177 (inactive) | 0.0971 (inactive) | 0.504 (inactive) | 0.632 (inactive) | 1.04 | 0.104 | 0.21 (inactive) | 0.235 | -0.828 | -3.13 (inactive) | -0.263 (inactive) | -0.383 (inactive) |
| Cc1cc(C)c(C(O)C2C=CC3C(=O)NC(=O)C3N2Nc2ccc(Cl)cc2Cl)c(C)c1 (centres undefined) | -2.05 | -3.83 (inactive) | -1.94 (inactive) | -0.0825 (inactive) | 1.62 (inactive) | 0.737 (inactive) | -0.731 (inactive) | -1.17 (inactive) | -1.81 | 0.0251 | 0.696 (inactive) | 0.179 | 0.17 | -3.47 (inactive) | 0.73 (inactive) | 0.314 (inactive) |
| CCCC[C@@H]1C[C@H]1[C@@H](NC(=O)c1cccs1)c1ccc(C(F)(F)F)cc1 | -0.117 | 1.95 (inactive) | -0.6 (inactive) | 0.322 (inactive) | 0.771 (inactive) | 1.83 (inactive) | -0.82 (inactive) | -0.734 (inactive) | -0.601 | 0.0408 | -0.011 (inactive) | -0.289 | -0.41 | -0.891 (inactive) | 0.984 (inactive) | 0.516 (inactive) |
| COc1cc2c(cc1O)C(C)N(Cc1ccc([N+](=O)[O-])o1)CC2 (centres undefined) | -0.11 | -0.942 (inactive) | -0.653 (inactive) | -0.749 (inactive) | -0.103 (inactive) | -0.74 (inactive) | -1.04 (inactive) | -0.679 (inactive) | -0.396 | -0.127 | 0.563 (inactive) | 0.962 | -1.2 | -6.22 (inactive) | 0.0111 (inactive) | 0.264 (inactive) |
| O=C(NCCCCCNC(=O)/C(Cc1ccccc1)=N/O)OCc1ccccc1 | 0.619 | -3.54 (inactive) | 0.63 (inactive) | -0.713 (inactive) | 0.695 (inactive) | -1.21 (inactive) | 1.92 (inactive) | 1.42 (inactive) | 1.09 | -0.253 | -0.333 (inactive) | 0.132 | -1.94 | -4.08 (inactive) | -0.466 (inactive) | 0.238 (inactive) |
